Test results taken from PubChem BioAssay (NCI).
This is part of a sample that, as a whole, favours compounds with a hit. Of some 83,000 tested, about 20% had one in any assay.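 Note: values are percent growth. 100 is the growth of untreated cells, values between 100 and 0 indicate rising inhibition; between -100 and 0 indicates cell death.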 A number with no mark means an inactive call. Calls of active or inactive are those of the source. How the source made its calls: active means growth percent below 10; inactive means the rest.

Experiments:
Experiment in all cases: NCI-60 one-dose screen, 48 h (100 = growth as untreated, 0 = no growth, -100 = all killed)
Conditions in all cases: 10 µM unless noted
T-47D breast = tested on: T-47D breast
BT-549 breast = tested on: BT-549 breast
MDA-MB-435 melanoma = tested on: MDA-MB-435 melanoma
SW-620 colon = tested on: SW-620 colon
MCF7 breast = tested on: MCF7 breast
HCT-116 colon = tested on: HCT-116 colon
HCC-2998 colon = tested on: HCC-2998 colon
KM12 colon = tested on: KM12 colon

Row | Structure (SMILES) | growth (T-47D breast) | growth (BT-549 breast) | growth (MDA-MB-435 melanoma) | growth (SW-620 colon) | growth (MCF7 breast) | growth (HCT-116 colon) | growth (HCC-2998 colon) | growth (KM12 colon)
1 | CC(C)(C)c1cc(C[P+](c2ccc(Cl)cc2)(c2ccc(Cl)cc2)c2ccc(Cl)cc2)cc(C(C)(C)C)c1O | 56.1% | 102% | 84.7% | 79.6% | 65.1% | 40.7% | 107% | 88.9%
2 | CCC(C)CC(N)O (centres undefined) | 137% | 108% | 104% | 108% | 101% | 111% | 112% | 102%
3 | CCOC(=O)CCCCCCCCC(=O)OCC | 89.6% | 109% | 112% | 107% | 102% | 110% | 98.4% | 105%
4 | N=C(N)N=Nc1ccc(NN=C(N)N)cc1 | 97.3% | 88.9% | 109% | 38.3% | 90.9% | 85.9% | 86.6% | 43.8%
5 | O=C(/C=C1\C(=O)N(Cc2ccc([N+](=O)[O-])cc2)c2ccccc21)c1ccc(OCCN2CCCC2)cc1 | 56.3% | 81.5% | 48.2% | 18.7% | 22.3% | 12.2% | 101% | 90.1%
6 | Nc1nc2c(c3ncncc13)C(c1cccc(C(F)(F)F)c1)Cc1ncncc1-2 (centres undefined) | 37.9% | 30.1% | -24.7% (active) | 28.9% | 19.2% | 18.5% | 64.3% | 28.9%
7 | CCCCCCCCCCCCCCCCNC(=O)Nc1ccc(C)c(NC(=O)NCCCCCCCCCCCCCCCC)c1 | 104% | 104% | 105% | 107% | 101% | 117% | 110% | 113%
8 | COCn1c(C(=O)OC)cc2oc(/C=C3/SC(=S)N(N)C3=O)cc21 | 94.4% | 80.8% | 94.9% | 97.6% | 97% | 93.8% | 102% | 92.3%
9 | CCOc1ccccc1/C=N\N=C(N/N=C/c1ccccc1OCC)N/N=C/c1ccccc1OCC | 16.1% | 31.8% | 13.4% | 12.1% | 3.52% (active) | 13.1% | 23.9% | 10.7%
10 | CCCC(C)c1cc(Cc2cc(Cl)cc(Cl)c2O)c(O)c(Cc2cc(Cl)cc(Cl)c2O)c1 (centres undefined) | 6.27% (active) | -14.9% (active) | 7.24% (active) | 12.9% | 4.88% (active) | 4.58% (active) | 8.08% (active) | 9.12% (active)
11 | CCC(C)(C)c1ccc(OCCCCCCN2CCNCC2)cc1 | 40% | 89.1% | 25.9% | -10.4% (active) | 4.81% (active) | 6.39% (active) | -13.5% (active) | 25.2%
12 | O=C(/C(Br)=C/c1ccccc1)c1ccccc1 | -31.7% (active) | 95.8% | -11.2% (active) | -77.3% (active) | 0.441% (active) | -100% (active) | 94% | 53.3%
13 | Nc1nc2c(c3cnccc13)C(c1cccc(Br)c1)Cc1cnccc1-2 (centres undefined) | 43.9% | -15.6% (active) | -37.2% (active) | 25.9% | 11.5% | 3.93% (active) | 34.8% | 13.2%
14 | COc1cc2c(/C=C3\C(=O)Nc4ccc(Br)cc43)c(Cl)n(C)c2cc1C | 64.4% | 35.1% | 7.32% (active) | 31.9% | 23.9% | 5.1% (active) | -39.4% (active) | -21.5% (active)
15 | CC#Cc1nc(Nc2cc(C)[nH]n2)c2ccccc2n1 | 2.69% [100 µM] (active) | -61.9% [100 µM] (active) | -44.4% [100 µM] (active) | -1.25% [100 µM] (active) | 6.03% [100 µM] (active) | -15.7% [100 µM] (active) | -86.3% [100 µM] (active) | -74.6% [100 µM] (active)
16 | CC(=O)N(N=O)c1ccc([N+](=O)[O-])cc1Cl | 29.2% | 71.7% | 66.7% | 71.6% | 52.2% | 44.9% | 76.6% | 69%
17 | CC(=O)Nc1ccc(S(=O)(=O)Cl)cc1 | 101% | 114% | 115% | 115% | 96% | 111% | 108% | 107%

Row | Structure (SMILES) | growth (T-47D breast) | growth (BT-549 breast) | growth (MDA-MB-435 melanoma) | growth (SW-620 colon) | growth (MCF7 breast) | growth (HCT-116 colon) | growth (HCC-2998 colon) | growth (KM12 colon)
18 | CCCCCCNC(=O)Oc1ccc(/C(=C(/C)Cc2ccc(OC)cc2)c2ccc(OCCN3CCCCC3)cc2)cc1 | 42% | 92.5% | 91.5% | 84.6% | 30.6% | 63.7% | 94.9% | 85.6%
19 | Oc1ccccc1\C=N/N=C/C=C/c1ccccc1 | 76.9% | 91.4% | 105% | 106% | 81.4% | 103% | 95.3% | 92.8%
20 | COc1ccc(Cn2cc3c(c2)-c2oncc2CC3)cc1OC | 47.5% | 59.4% | -46.2% (active) | 21.9% | 7.49% (active) | 4.37% (active) | -37.5% (active) | 5.46% (active)
21 | O=C(C(=O)N1CCOCC1)c1ccc(O[C@H]2O[C@H](CO)[C@@H](O)[C@H](O)[C@@H]2O)cc1 | 107% | 99.3% | 108% | 107% | 100% | 96.6% | 79% | 110%
22 | COc1ccc(/C=C2\SC(=O)N(Cc3cc(=O)oc4ccc(OC)cc34)C2=O)cc1 | 63.1% | 77.4% | 100% | 106% | 82.5% | 82.8% | 95.4% | 88.9%
23 | COc1nc(OC)nc(-c2cc(-c3cc(OC)c(OC)c(OC)c3)no2)n1 | 103% | 120% | 111% | 102% | 93.7% | 105% | 112% | 102%
24 | CCCCCCCCC1OC1CCCCCCCC(=O)O (centres undefined) | 99% | 128% | 107% | 108% | 101% | 101% | 107% | 104%
25 | COc1ccc(C(O)(c2ccccc2)C(C(=O)O)c2ccccc2)cc1 (centres undefined) | 86% | 94.7% | 117% | 107% | 114% | 97.2% | 102% | 93.9%
26 | CC(=O)/C(=C/c1ccc(-c2ccccc2)cc1)C(=O)c1ccccc1 | 48.6% | 89.5% | 80.9% | 85.5% | 39.6% | 57.6% | 98.9% | 80.5%
27 | CCCCCCCCCCC(C[N+](C)(C)C/C=C/c1ccccc1)C(O)c1ccccc1 (centres undefined) | 10.3% | -6.83% (active) | -66% (active) | 2.5% (active) | -66.9% (active) | -87.7% (active) | 7.77% (active) | -97.5% (active)
28 | CC(C)CSc1nc(-c2ccc(F)cc2)c(C#N)c(N2CCCCC2)n1 | 91.2% | 88.9% | 98.6% | 97.8% | 83% | 89.5% | 104% | 86.1%
29 | COc1ccc(Nc2c3ccccc3nc3ccccc23)cc1 | 30.6% | 42.2% | 31.3% | 24.2% | 11.5% | 13% | 46% | 37.6%
30 | Brc1c(-c2ccncc2)nc2n1CCS2 | 100% | 105% | 94% | 105% | 110% | 85% | 116% | 116%
31 | CC1C(=O)CCCC1=O | 96.1% | 104% | 105% | 113% | 95.8% | 113% | 109% | 113%
32 | Cc1cc2c(-c3nc4ccccc4[nH]3)c(O)c(O)cc2c(O)c1-c1c(C)cc2c(-c3nc4ccccc4[nH]3)c(O)c(O)cc2c1O | -16.7% (active) | -6.04% (active) | 23.3% | 23.4% | 5.3% (active) | 7.37% (active) | 19.5% | -38.6% (active)
33 | O=C(N/N=C/c1cc(Cl)ccc1O)C(=O)N/N=C/c1cc(Cl)ccc1O | 73.5% | 86.9% | 67.8% | 61.3% | 61.3% | 60.2% | 59.5% | 59.1%
